The nature of test [1]: AP1 Signaling Pathway (AID 357; active means well fitted curve in either direction with a large enough effect, not every such curve was filed as active; further: on the % scale 0 is the no-effect control and ±100 the full control effect). The following applies: ME-180 AP-1-bla reporter, EGF-induced, beta-lactamase ratio, 5 h; at 7.69 µM (top of the series) unless noted. A digest of the protocol:
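ME-180 cells with beta-lactamase reporter under AP-1 response element, stimulated with EC50 EGF; compounds tested in titration series, 5 h at 37 °C. CCF4 substrate added 2.5 h at room temperature; 460/530 nm emission ratio gave %activity and AC50.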

Test [2] can be described thus: NFAT Signaling Pathway (AID 444; active means well fitted curve in either direction with a large enough effect, not every such curve was filed as active;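 further: carbachol stimulus at about its EC50 of 1 µM final; on the % scale 0 is the no-effect control and ±100 the full control effect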). The following applies: Jurkat NFAT-bla M1, carbachol, beta-lactamase ratio, 5 h; at 7.69 µM (top of the series) unless noted. A digest of the protocol:
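Read-out: CCF4 FRET ratio (460 nm/530 nm) after 1 h RT dye loading, used for %activity and AC50 from titration series. Cells: Jurkat NFAT-β-lactamase/M1 line, treated with compound plus 1 uM carbachol for 5 h, 37 °C.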

A short description of test [3]: Stat Signaling Pathway (AID 446; active means well fitted curve in either direction with a large enough effect, not every such curve was filed as active;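 further: ME-180 cervical cancer cells given 40 pM IL-6 alongside compound; SIE-controlled beta-lactamase reporter measured as 460/530 nm FRET emission ratio; on the % scale 0 is the no-effect control and ±100 the full control effect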). The following applies: ME-180 (cervical carcinoma) SIE beta-lactamase reporter, IL-6 stimulated, 5 h; at 7.69 µM (top of the series) unless noted. In short, it runs like this:
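ME-180 cells carrying a SIE-driven beta-lactamase reporter are stimulated with 40 pM IL-6 for 5 h at 37C in the presence of compound. The 460/530 nm FRET substrate ratio is read after 2.5 h at RT. Data are normalised to 300 pM IL-6 and to 125 nM JAK inhibitor controls.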

The target of test [4] is Glucocorticoid receptor (Homo sapiens) (UniProt P04150). As to the kind of experiment: GR-GFP Redistribution (AID 450;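 active means compounds whose dose series gives a full or clear partial fitted curve of increased nuclear translocation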; further: potency means the concentration at half of the fitted maximal effect). The following applies: U2OS GR-GFP nuclear translocation, laser cytometry, 2 h.
Chain of Glucocorticoid receptor (Homo sapiens) (P04150 whole entry, looked up, the tested form may be a part): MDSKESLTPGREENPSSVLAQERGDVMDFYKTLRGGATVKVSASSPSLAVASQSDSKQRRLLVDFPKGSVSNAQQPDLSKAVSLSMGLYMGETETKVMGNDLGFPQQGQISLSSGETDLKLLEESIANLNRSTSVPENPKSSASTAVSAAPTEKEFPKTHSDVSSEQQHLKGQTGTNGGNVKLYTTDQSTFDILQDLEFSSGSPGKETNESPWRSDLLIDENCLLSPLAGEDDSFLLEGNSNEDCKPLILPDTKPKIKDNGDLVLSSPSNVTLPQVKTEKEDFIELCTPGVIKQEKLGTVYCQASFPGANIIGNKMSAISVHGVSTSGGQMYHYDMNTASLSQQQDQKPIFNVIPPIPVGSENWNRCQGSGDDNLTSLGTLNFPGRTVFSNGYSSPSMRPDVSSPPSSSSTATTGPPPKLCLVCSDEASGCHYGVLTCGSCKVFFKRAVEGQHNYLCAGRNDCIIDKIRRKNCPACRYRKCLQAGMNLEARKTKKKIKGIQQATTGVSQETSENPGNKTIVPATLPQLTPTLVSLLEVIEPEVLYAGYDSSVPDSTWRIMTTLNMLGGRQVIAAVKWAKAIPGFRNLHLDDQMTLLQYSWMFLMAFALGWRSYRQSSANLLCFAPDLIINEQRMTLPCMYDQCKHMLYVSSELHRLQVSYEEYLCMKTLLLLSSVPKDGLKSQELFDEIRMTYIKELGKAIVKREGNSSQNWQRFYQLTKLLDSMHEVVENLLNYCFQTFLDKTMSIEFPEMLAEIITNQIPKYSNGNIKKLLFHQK
Test [5] shares this target. In words: GR-EFC Redistribution (AID 451; calls by dose curve; further: potency means the concentration at half of the fitted maximal effect). Particulars: CHO-K1 GR-EFC translocation, beta-gal luminescence, 2 h. A digest of the protocol: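 Translocation of GR-ED fusion to nuclear EA restores b-gal, read by luminescence after 1 h room-temperature detection. Engineered CHO-K1 biosensor cells, 1,000/well, exposed 2 h at 37 C to titrations up to 46 uM final.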
For test [6], the target named is Mitogen-activated protein kinase 10 (Mus musculus) (UniProt Q61831). As to the kind of experiment: JNK3 AlphaScreen Assay (AID 530; active means well fitted curve in either direction with a large enough effect, not every such curve was filed as active;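 further: kinase came from lysate of stimulated human HepG2 cells; signal reports phosphorylation of biotinylated GST-cJun 1-79 at Ser73 with 10 µM ATP; on the % scale 0 is the no-effect control and ±100 the full control effect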). In short, it runs like this:
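Room-temperature AlphaScreen kinase assay; pre-activated HepG2 lysate as JNK3 source, biotin-GST-cJun(1-79) substrate, 10 uM ATP, compound 15 min preincubation.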
Background: Alpha assays give light when donor and acceptor beads are brought close together.

Test [7] can be described thus: qHTS Assay for Lipid Storage Modulators (AID 1519; calls by dose curve). The following applies: Drosophila S3 cells, BODIPY lipid droplet/cell ratio, laser cytometry, cells loaded with oleic acid; for activity change, negative = inhibition: at 57.5 µM (top of the series). A digest of the protocol: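 Cells seeded at 5,000 per well were treated with compounds over a concentration series and loaded with oleic acid (400 uM, as added). Lipid droplet fluorescence (488 nm excitation, 500-530 nm channel) was read by laser-scanning cytometry and normalized to 20 uM Triacsin C.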

Test [8] deals with Dual specificity protein kinase CLK4 (Homo sapiens) (UniProt Q9HAZ1). In words: qHTS Assay for Inhibitors of CDC-like Kinase 4 (Kinase-Glo Assay) (AID 1770). Further: nearly all actives have a fitted effect of over 65% in size. Further: potency means the concentration at half of the fitted maximal effect. In short, it runs like this: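 Readout: Kinase-Glo luminescence from ATP left after a 4.5 h room-temperature reaction of 25 nM Clk4 with 100 uM RS peptide and 1 uM ATP (final). Buffer: 25 mM Tris pH 7.5, 10 mM MgCl2.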
Chain of Dual specificity protein kinase CLK4 (Homo sapiens) (Q9HAZ1 whole entry, looked up): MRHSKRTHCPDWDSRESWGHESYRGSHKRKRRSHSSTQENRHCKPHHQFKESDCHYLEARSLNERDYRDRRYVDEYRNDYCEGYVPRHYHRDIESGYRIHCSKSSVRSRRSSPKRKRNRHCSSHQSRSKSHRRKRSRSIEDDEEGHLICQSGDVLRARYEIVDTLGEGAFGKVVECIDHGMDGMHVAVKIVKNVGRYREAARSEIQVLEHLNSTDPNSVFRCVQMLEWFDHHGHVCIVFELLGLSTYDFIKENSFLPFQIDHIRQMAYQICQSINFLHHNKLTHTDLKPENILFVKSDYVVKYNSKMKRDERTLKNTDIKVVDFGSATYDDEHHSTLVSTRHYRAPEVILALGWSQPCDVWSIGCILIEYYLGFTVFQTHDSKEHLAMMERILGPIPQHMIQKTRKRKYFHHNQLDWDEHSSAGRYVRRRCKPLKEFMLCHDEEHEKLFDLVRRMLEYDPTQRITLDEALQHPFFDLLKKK
Background: Quantitative high-throughput screening tests each substance at several concentrations.

Test [9] shares this target. In words: qHTS Assay for Inhibitors of CDC-like Kinase 4 (ADP-Glo Assay) (AID 1771). Further: nearly all actives have a fitted effect of over 70% in size. Further: potency means the concentration at half of the fitted maximal effect. A digest of the protocol: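 Kinase reaction: Clk4 at 25 nM, RS repeat peptide substrate at 100 uM, ATP at 1 uM, 1 hr, room temperature. Product ADP detected as luciferase signal via ADP-Glo.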
The target in test [10] is Ubiquitin carboxyl-terminal hydrolase 1 (Homo sapiens) (UniProt O94782). As to the kind of experiment: Inhibitors of USP1/UAF1: Pilot qHTS (AID 504865).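 Further: rhodamine fluorescence freed from ubiquitin-rhodamine substrate followed over time; top concentration of the series differs between compounds; on the % scale 0 is the no-effect control and ±100 the full control effect; nearly all actives have a fitted effect of over 35% in size.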 In short, it runs like this:
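1nM USP1/UAF1 + cpd, 15 min RT; start w/ Ub-Rho 150nM final; kinetic FL 480/540 nm, 6 reads q60 s. Buffer 50mM HEPES pH 7.8, 0.5mM EDTA, 1mM TCEP, 0.01% Tween-20, 0.1 mg/ml BSA.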

Test [11] in a line: Primary qHTS for small molecule stabilizers of the endoplasmic reticulum resident proteome: Secreted ER Calcium Modulated Protein (SERCaMP) assay (AID 1508630). Further: on the % scale 0 is the no-effect control and ±100 the full control effect. A digest of the protocol: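 GLuc-SERCaMP-expressing SH-SY5Y cells, pretreated 16 h with compound, are challenged with thapsigargin to empty ER calcium stores; after 4 h, coelenterazine is added directly to the medium and luminescence is imaged.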

Test [12] addresses Lysosomal acid glucosylceramidase (Homo sapiens) (UniProt P04062). As to the kind of experiment: Glucocerebrosidase-p2 (AID 348; in the data active means potency below about 10 µM; further: potency means the concentration at half of the fitted maximal effect). Particulars: purified GBA, blue fluorogenic substrate, 40 min. In short, it runs like this: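 Compounds titrated from 0.6 nM upwards against 0.2 nM enzyme in pH 5.9 citric acid/KH2PO4, taurocholate, tween-20; blue fluorogenic substrate 80 uM, 40 min room temperature, stopped and read Ex 365/Em 440 for AC50.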

Test [13] concerns the target Cytochrome P450 1A2 (Homo sapiens) (UniProt P05177). In words: p450-cyp1a2 (AID 410; calls by dose curve; further: potency means the concentration at half of the fitted maximal effect). A digest of the protocol:
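Inhibition was calculated relative to 57 uM furafylline (full inhibition). The reaction used human CYP1A2 at 20nM with Luciferin-ME at its Km, 100uM, driven by an NADPH-regenerating system for 60 min at room temperature.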

Test [14] addresses Cytochrome P450 3A4 (Homo sapiens) (UniProt P08684). In words: qHTS Assay for Inhibitors and Substrates of Cytochrome P450 3A4 (AID 884). Further: on the % scale 0 is the no-effect control and ±100 the full control effect; nearly all actives have a fitted effect of over 50% in size. A digest of the protocol:
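20 nM human CYP3A4 with 25 uM Luciferin-PPXE (at KM) in 200 mM KPO4, preincubated 10 min with compound; NADPH regeneration started a 60 min RT reaction. Luciferin detected by luminescence, normalized to 57 uM ketoconazole as full inhibition.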

In test [15] the target is Cytochrome P450 2C19 (Homo sapiens) (UniProt P33261). As to the kind of experiment: qHTS Assay for Inhibitors and Substrates of Cytochrome P450 2C19 (AID 899). Further: potency means the concentration at half of the fitted maximal effect; nearly all actives have a fitted effect of over 60% in size. In short, it runs like this: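 Luminescence readout of luciferin formed from 10uM Luciferin-H EGE (KM level) by 5 nM CYP2C19 in 50mM KPO4. 60 min NADPH-driven reaction at 37C after 10 min compound preincubation; data scaled to 57uM ketoconazole inhibition.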
Chain of Cytochrome P450 2C19 (Homo sapiens) (P33261 whole entry, looked up): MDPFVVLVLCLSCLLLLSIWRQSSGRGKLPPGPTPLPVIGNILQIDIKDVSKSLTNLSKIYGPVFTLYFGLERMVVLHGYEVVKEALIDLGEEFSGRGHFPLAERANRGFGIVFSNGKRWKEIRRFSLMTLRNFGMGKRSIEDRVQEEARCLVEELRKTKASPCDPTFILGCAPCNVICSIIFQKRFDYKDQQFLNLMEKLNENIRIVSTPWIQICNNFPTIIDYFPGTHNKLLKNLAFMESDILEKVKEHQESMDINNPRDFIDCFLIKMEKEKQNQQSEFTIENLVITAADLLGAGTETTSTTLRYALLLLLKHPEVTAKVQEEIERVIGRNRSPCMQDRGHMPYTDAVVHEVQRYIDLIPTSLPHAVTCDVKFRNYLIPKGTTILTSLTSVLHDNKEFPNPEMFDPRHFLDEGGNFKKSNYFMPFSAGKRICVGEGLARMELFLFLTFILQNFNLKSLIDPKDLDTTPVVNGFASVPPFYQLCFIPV

Test [16] has as its target Dual specificity protein kinase CLK4 (Homo sapiens) (UniProt Q9HAZ1). In words: qHTS Assay for Inhibitors of CDC-like Kinase 4 (ADP-FP Assay) (AID 1795).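 Further: recombinant human CLK4 phosphorylating RS repeat peptide at 1 µM ATP; on the % scale 0 is the no-effect control and ±100 the full control effect; nearly all actives have a fitted effect of over 60% in size.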 A digest of the protocol:
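FP readout: Orange Transcreener ADP2 tracer (4 nM) plus ADP antibody, read after 30 min at room temperature. Kinase step: 6.25 nM Clk4, 100 uM RS peptide, 1 uM ATP, pH 7.5, 1 h.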

The target in test [17] is 3',5'-cyclic-AMP phosphodiesterase 4B (Homo sapiens) (UniProt Q07343). As to the kind of experiment: qHTS Assay for Inhibitors of PDE-IV (AID 607; active means well fitted activation curve with a large enough effect in the main read-out, with a control signal flat, not every such curve was filed as active; further: % of control where 0% means no effect). In short, it runs like this: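 HEK293 ACTOne cells with CNG channel (1000/well), endogenous PDE4; membrane potential dye, compounds up to 22.9 uM final. Fluorescence Ex 535/Em 590; RO 20-1724 (100 uM final) as reference.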
Chain of 3',5'-cyclic-AMP phosphodiesterase 4B (Homo sapiens) (Q07343 whole entry, looked up): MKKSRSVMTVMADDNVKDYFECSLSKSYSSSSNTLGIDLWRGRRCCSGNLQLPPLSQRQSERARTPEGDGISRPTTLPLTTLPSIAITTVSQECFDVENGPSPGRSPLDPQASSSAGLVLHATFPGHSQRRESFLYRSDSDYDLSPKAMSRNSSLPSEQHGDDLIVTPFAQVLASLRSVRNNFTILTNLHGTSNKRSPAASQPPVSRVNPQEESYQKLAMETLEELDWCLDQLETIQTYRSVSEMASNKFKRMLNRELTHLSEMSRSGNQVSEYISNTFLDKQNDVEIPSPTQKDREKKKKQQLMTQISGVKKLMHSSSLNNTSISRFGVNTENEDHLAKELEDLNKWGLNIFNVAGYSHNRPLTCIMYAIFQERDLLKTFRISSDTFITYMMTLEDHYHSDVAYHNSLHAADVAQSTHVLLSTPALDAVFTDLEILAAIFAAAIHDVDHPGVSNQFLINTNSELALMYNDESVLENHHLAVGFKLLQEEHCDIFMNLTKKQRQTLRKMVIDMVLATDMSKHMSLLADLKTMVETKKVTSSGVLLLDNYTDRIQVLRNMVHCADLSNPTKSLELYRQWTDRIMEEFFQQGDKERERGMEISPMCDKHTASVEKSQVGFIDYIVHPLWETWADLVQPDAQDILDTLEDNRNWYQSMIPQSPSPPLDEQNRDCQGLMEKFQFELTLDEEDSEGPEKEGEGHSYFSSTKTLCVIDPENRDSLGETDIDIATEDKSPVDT

For test [18], the target named is Cytochrome P450 3A4 (Homo sapiens) (UniProt P08684). In words: qHTS Assay for Activators of Cytochrome P450 3A4 (AID 885). Further: nearly all actives have a fitted effect of over 65% in size. A digest of the protocol:
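Human CYP3A4 (20 nM) with Luciferin-PPXE at 25 uM (its KM) in 200 mM KPO4; 10 min compound preincubation, then NADPH regeneration and 60 min reaction at RT. Luciferin read by luminescence; normalized to 57 uM ketoconazole full inhibition.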

Setting [19] is: measured here: cell count channel max response.
Where [20] appears, read: measured here: lipid channel max response.

Inconclusive results are not listed. Activity calls are given as the source filed them. Unless noted, the call rests on the fitted dose curve; in most records, active means well fitted curve in the direction sought with a large enough effect; inconclusive means small, poorly fitted or top-dose-only effect, or another doubt; inactive means no such curve, though single readings can be large; an effect the other way counts as inactive or inconclusive.

Chain of Lysosomal acid glucosylceramidase (Homo sapiens) (P04062 whole entry, looked up): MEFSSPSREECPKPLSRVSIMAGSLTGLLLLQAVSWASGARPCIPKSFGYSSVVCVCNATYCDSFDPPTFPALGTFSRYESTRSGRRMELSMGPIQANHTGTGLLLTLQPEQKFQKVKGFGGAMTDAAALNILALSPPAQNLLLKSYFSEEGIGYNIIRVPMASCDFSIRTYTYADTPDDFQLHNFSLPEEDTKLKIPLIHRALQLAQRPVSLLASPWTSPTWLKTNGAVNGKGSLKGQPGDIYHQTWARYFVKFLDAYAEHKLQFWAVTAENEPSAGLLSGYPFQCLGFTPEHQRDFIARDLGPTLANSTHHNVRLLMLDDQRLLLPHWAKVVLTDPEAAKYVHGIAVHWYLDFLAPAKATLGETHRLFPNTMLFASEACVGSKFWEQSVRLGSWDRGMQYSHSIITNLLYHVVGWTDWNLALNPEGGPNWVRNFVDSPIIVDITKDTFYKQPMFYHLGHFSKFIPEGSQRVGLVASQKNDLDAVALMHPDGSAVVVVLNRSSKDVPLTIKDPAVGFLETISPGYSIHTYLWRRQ
Chain of Cytochrome P450 1A2 (Homo sapiens) (P05177 whole entry, looked up): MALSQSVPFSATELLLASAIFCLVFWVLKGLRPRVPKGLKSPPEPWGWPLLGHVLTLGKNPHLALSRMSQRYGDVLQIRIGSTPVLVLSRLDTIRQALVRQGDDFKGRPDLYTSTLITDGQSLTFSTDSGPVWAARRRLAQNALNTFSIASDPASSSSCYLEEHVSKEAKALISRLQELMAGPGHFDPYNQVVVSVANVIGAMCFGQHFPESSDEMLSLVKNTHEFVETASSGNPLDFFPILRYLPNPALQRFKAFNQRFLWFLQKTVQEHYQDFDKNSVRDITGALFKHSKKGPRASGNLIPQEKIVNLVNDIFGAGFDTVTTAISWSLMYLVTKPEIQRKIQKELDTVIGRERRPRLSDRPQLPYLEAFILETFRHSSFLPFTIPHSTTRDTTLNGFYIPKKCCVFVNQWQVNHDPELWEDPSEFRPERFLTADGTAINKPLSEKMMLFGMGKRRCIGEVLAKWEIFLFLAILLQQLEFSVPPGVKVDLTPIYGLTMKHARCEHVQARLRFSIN
Chain of Ubiquitin carboxyl-terminal hydrolase 1 (Homo sapiens) (O94782 whole entry, looked up): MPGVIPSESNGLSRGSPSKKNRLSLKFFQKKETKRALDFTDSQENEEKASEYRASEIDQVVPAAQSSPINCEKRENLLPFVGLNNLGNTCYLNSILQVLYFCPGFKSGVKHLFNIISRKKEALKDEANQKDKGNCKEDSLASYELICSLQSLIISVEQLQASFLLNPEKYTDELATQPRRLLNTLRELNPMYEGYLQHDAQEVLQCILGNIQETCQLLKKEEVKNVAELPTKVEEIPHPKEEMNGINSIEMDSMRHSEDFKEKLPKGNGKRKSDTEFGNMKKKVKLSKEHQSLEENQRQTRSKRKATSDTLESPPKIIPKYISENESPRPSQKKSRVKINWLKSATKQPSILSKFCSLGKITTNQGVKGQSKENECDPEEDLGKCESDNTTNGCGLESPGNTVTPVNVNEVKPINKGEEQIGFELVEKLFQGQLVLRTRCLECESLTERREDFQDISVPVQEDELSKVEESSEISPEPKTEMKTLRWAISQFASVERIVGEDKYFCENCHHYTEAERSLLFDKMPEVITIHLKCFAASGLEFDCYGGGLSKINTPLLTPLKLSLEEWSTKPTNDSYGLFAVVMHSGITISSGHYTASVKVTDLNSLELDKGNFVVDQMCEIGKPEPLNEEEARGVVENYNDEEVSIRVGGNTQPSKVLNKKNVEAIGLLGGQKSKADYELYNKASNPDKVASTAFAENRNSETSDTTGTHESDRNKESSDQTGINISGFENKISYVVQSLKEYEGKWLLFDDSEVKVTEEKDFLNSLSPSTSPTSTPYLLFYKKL
Chain of Cytochrome P450 3A4 (Homo sapiens) (P08684 whole entry, looked up): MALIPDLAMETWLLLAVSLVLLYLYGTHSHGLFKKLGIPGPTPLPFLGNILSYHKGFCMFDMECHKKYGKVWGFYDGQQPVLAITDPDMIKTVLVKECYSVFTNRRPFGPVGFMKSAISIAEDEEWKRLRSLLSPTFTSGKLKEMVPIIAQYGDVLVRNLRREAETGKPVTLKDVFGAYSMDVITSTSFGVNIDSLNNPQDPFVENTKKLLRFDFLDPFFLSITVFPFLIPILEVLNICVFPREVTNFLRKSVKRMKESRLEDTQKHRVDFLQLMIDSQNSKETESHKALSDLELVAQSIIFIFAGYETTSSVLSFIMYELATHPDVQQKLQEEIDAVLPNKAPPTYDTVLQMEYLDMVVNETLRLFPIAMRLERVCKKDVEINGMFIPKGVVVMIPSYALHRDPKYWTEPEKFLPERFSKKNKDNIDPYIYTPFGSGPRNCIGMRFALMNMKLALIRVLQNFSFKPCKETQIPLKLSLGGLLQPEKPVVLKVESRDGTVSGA

As for `COCCNc1ncnc2ccc(-c3ccccc3C)cc12`, the activity change, negative = inhibition in test [1] was -10.5% (inactive); in test [2] it was 10.4% (inactive); in [7] it was -6.26% (inactive). Further, the activity, negative = inhibition in test [3] is -16.2% (inactive). Moreover, the Potency in [4] was > 46 µM (inactive); in test [5], > 46 µM (inactive); in test [8], 14.1 µM (active); in test [9] it was 8.91 µM (active). Moreover, the result in test [6] was inactive. For the same compound, the max response was -10.5% in [7] (setting [19]) and -19.3% in [7] (setting [20]). For the same compound, the Potency entry in test [10] and in test [11] was “inactive” throughout.
For the compound `O=c1cnc2cncnc2n1Cc1ccccc1Cl`, the Potency was > 11.4 µM (inactive) in test [12], 15.8 µM (active) in test [13], > 9.22 µM (inactive) in [4] and > 46 µM (inactive) in test [5]. Besides, the activity change, negative = inhibition in test [1] is 8.55% (inactive); in [7] it was -7.78% (inactive). Also, in test [3], the activity, negative = inhibition is -5.06% (inactive). For the same compound, the result in [6] was inactive. Moreover, the max response is -0.667% in [7] (setting [19]) and -10.1% in test [7] (setting [20]). Further, the Potency entry in test [8], in [10] and in test [11] was “inactive” throughout.
Turning to `Cc1ccccc1-c1cc(Nc2ccccc2)ncn1`, the Potency in test [12] is > 11.4 µM (inactive); in test [13] it was 3.98 µM (active); in test [4], > 46 µM (inactive); in [5], > 46 µM (inactive); in [15], 3.16 µM (active). In addition, the values for the activity change, negative = inhibition in [1], in [2] and in test [7] were -4.93% (inactive), 1.39% (inactive) and 4.64% (inactive), respectively. Besides, the activity, negative = inhibition in [3] was 4.11% (inactive). In [6], the result was inactive. In addition, the Potency result in test [14], in test [8], in test [16], in test [10] and in test [11] was “inactive” throughout. For the same compound, the max response is 30.6% in [7] (setting [19]) and 31.4% in test [7] (setting [20]).
Regarding `Cc1ccccc1-c1cc(N2CCN(C)CC2)ncn1`, the Potency was > 11.4 µM (inactive) in test [12], > 46 µM (inactive) in test [4] and > 46 µM (inactive) in [5]. For the same compound, the values for the activity change, negative = inhibition in [1], in test [2] and in [7] were -0.925% (inactive), -7.69% (inactive) and -4.37% (inactive), respectively. For the same compound, the activity, negative = inhibition in test [3] is -0.251% (inactive). For the same compound, the result in test [6] was inactive. For the same compound, the Potency result in [17], in [8], in [9], in [10] and in test [11] was “inactive” throughout. Also, the values for the max response in test [7] (setting [19]) and in test [7] (setting [20]) were 3.49% and -4.04%, respectively.
Take `O=c1cnc2cnc(Nc3ccccc3)nc2n1Cc1cccs1`: the Potency in test [12] was > 11.4 µM (inactive); in [13], 1 µM (active); in [4], > 9.22 µM (inactive); in [5] it was > 46 µM (inactive); in test [8] it was 1.41 µM (active); in test [9] it was 2 µM (active). Besides, in test [6], the compound was called inactive. Moreover, the Potency entry in [18], in test [10] and in [11] was “inactive” in each case. Further, the activity change, negative = inhibition in [7] was 1.01% (inactive). Moreover, the max response in test [7] (setting [19]) was 12.8%; in test [7] (setting [20]), 12.5%.

For the origin of these results see PubChem BioAssay (NCATS).
